# Gal4-VP16 FLuc: counter-screen for ROR gamma inhibitors: Gal4-VP16 reporter | Drosophila S2 Gal4-VP16 UAS-luciferase, luminescence, 20 h | Potency, µM (doses to about 53.6 µM), for inactives: at the top dose activity, negative = inhibition, hits mostly inhibitors | 310,000 compounds, 3.5% hits;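 note: Gal4-VP16 expression switched on by copper sulfate through the metallothionein promoter; potency is the fitted concentration of half-maximal effect; % is set by controls: 0 for no effect and ±100 for the full control effect; nearly all actives have a fitted effect of over 50% in size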
# CtBP-E1A blk: CtBP/E1A binding inhibition | 340,000 compounds, 0.49% hits | activity change, % (no concentration beside the values) | AlphaScreen GST-E1A/His-CtBP binding, 1536-well; hits give low values; in the data active = activity change below about -65%; inconclusive = mostly about -30% to -63%; note: % is set by controls: 0 for no effect and ±100 for the full control effect
#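 GST-E1A and His-tagged CtBP (125 nM each as 5X stock) were preincubated with pin-transferred compound for 2 h at 37 °C in the dark, then glutathione donor and nickel acceptor beads were added for 1 h before AlphaScreen reading.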
# RORgamma inh: blocks mouse ROR gamma transcriptional activity; P51450; 310,000 compounds, 5.4% hits; Drosophila S2 Gal4-RORgamma UAS-luciferase reporter, 20 h; Potency, µM (top dose mostly 53.6 µM), inactives show at the top dose activity change, negative = inhibition, hits mostly inhibitors; AID 2551; note: potency is the fitted concentration of half-maximal effect; % is set by controls: 0 for no effect and ±100 for the full control effect; nearly all actives have a fitted effect of over 60% in size
# Target sequence (P51450 whole entry, looked up, the tested form may be a part): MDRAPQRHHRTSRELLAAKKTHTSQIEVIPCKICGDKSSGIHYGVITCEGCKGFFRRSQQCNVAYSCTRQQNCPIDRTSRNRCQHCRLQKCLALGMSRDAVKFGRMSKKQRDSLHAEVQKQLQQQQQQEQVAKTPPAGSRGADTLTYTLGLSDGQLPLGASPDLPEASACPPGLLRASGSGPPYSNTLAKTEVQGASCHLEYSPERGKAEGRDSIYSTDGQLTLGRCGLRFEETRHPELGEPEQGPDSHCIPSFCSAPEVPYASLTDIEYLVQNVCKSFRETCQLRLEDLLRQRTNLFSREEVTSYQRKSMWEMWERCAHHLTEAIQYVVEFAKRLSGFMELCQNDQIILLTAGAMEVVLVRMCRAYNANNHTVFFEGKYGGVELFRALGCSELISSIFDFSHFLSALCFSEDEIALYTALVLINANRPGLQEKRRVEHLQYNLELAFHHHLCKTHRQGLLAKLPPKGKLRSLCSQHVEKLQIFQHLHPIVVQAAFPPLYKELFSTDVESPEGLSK
#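 Using a luciferase readout, inhibitors were identified by reduced reporter activity in Drosophila cells coexpressing a copper-inducible Gal4–ROR gamma fusion and UAS-driven Photinus luciferase, incubated 20 hr after 700 uM copper sulfate.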
# Six1-Eya2 inh: inhibitors of human Six1/Eya2 interaction | Q15475+O00167 | AlphaScreen GST-Six1/His-Eya2 binding, biochemical; hits give low values | activity change, % (no concentration beside the values) | 360,000 compounds, 0.56% hits | AID 651725; in the data active = activity change below about -65%; inconclusive = mostly about -30% to -63%; note: % is set by controls: 0 for no effect and ±100 for the full control effect
#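 AlphaScreen with GST-Six1 and His-Eya2 (5X mix: 250 nM and 500 nM), glutathione donor and nickel acceptor beads; buffer 50 mM Tris pH 8.0, 300 mM NaCl, 1 mM TCEP; 1 h at 37 C in the dark.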
# CBFb RUNX1 block: inhibitors of human CBF-beta and RUNX1 interaction | AlphaScreen CBFb-His/RUNX1-biotin binding, biochemical | 230,000 tested, under 10 active | AID 1477 | Q01196+Q13951 | Potency, µM (highest dose often 59.8 µM), for the others: at the highest dose activity, negative = inhibition, actives largely listed as inhibitors; note: % of control where 0% means no effect
#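 CBF-beta (His) and RUNX1 (biotin), 30 nM each; 20 min preassociation; + compound, 15 min; + beads 50 ng each (Ni, streptavidin), 90 min; RT; AlphaScreen read.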
# MBNL1-CUG inh: blocks human MBNL1 binding to CUG repeat RNA; Q9NR56; TR-FRET MBNL1-His/biotin-(CUG)12 binding, 665/545 ratio; Potency, µM (highest dose often 57.5 µM), for inactives: at the top dose activity change, negative = inhibition, most hits filed as inhibitors; 280,000 compounds, 0.036% hits; AID 2675; active = well fitted inhibition curve with a large enough effect in the signal ratio, with a control signal flat, not every such curve was filed as active; inconclusive = small, poorly fitted or top-dose-only effect, or effect the other way, or a change in a side signal; inactive = no such curve, though single readings can be large or run the other way; the % refers to the signal ratio; note: potency is the fitted concentration of half-maximal effect; % is set by controls: 0 for no effect and ±100 for the full control effect
#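 Compounds (final 92 nM to 58 uM) are added to His-tagged MBNL1 and biotin-(CUG)12, then terbium anti-His antibody and streptavidin-XL665 (5 nM final). After 60 min at room temperature, the 665/545 nm ratio is read.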
# * marks the source's active call; other numbers are inactive results; ? = inconclusive; / = not tested or not shown; [ ] = remark or other dose. A selection: hits, their analogues and other compounds. The true share with any hit is near 5.5%. Unless noted, calls come from the whole dose curve; as a rule, active = well fitted curve in the direction sought with a large enough effect; inconclusive = small, poorly fitted or top-dose-only effect, or another doubt; inactive = no such curve, though single readings can be large; an effect the other way counts as inactive or inconclusive.
SMILES,Gal4-VP16 FLuc,CtBP-E1A blk,RORgamma inh,Six1-Eya2 inh,CBFb RUNX1 block,MBNL1-CUG inh
CC1CN(C(=S)Nc2cccc(Cl)c2Cl)CC(C)O1 (centres undefined),?,5.9,17.8µM*,4.0,/,0.3%
O=C(CCN1C(=O)/C(=C\c2ccccc2)SC1=S)N1CCCCC1,-6.1%,0.6,19.7%,4.6,/,28.3%
COC(=O)[C@H](Cc1ccccc1)NC(=O)O[C@@H]1Cc2cc(OC)ccc2O[C@H]1c1cccc(OC)c1,4.9%,/,31.4%,/,0.9%,/
COC(=O)NC(CC(C)=O)c1ccc2c(c1)OCO2 (centres undefined),-7.1%[10 µM],/,21.7%[10 µM],/,17.2%[13.1 µM],/
O=C(N/N=C/c1ccc[nH]1)c1ccc(Cl)cc1,10µM*,7.0,3.16µM*,6.6,2.3%,-6.4%[11.5 µM]
O=C(CCN1CCc2ccccc21)c1ccc2c(c1)OCCO2,11.2µM*,-6.6,-18.6%,-8.8,-25.6%,18.4%
c1ccc(-c2cc3cc4c(cc3cn2)OCO4)cc1,/,22.3,/,12.2,/,/
CCOC1=NC(=C(c2ccccc2)c2ccccc2)OC1=O,/,-8.1,/,2.1,/,/
O=C1c2ccc3c4c(ccc(c24)C(=O)N1CCCCO)C(=O)N(CCCCO)C3=O,1.8%[10 µM],-25.7,8.91µM*,-22.2,-27.1%,?
O=C(CCCn1c(=S)[nH]c2cc3c(cc2c1=O)OCO3)N1CCc2ccccc2C1,?,4.0,12.6µM*,-2.7,1.2%,4.0%
Cc1cccc(NC(=O)CCCN2C(=S)NC(C)(C)CC2C)c1C (centres undefined),-24.1%,1.8,11.2µM*,0.0,1.5%,-6.2%
CCN(CC)S(=O)(=O)c1ccc(NN)nc1,17.8µM*,0.0,4.47µM*,-15.0,-5.0%,-3.5%
CCN1/C(=C\C(=S)Nc2ccccc2)Sc2ccccc21,?,-0.7,3.98µM*,?,?,56.3%
S=c1[nH]nc(-c2ccc(Br)cc2)n1Cc1ccco1,2.51µM*,-12.4,1.41µM*,-12.1,1.8%,-5.5%
CCCCC[C@@H](C)N1C[C@H](COCc2ccccc2)Oc2cc(N3CC[C@H](O)C3)ccc2S1(=O)=O,/,-7.1,/,-12.8,/,/
O=C(Nc1ncc(Cc2cccc(Cl)c2Cl)s1)c1ccc([N+](=O)[O-])cc1,-0.3%,-1.0,20.2%,-4.1,-0.4%,-4.1%
Cc1ccc(N/C(=N/S(=O)(=O)c2cccs2)c2ccccc2)c(C)c1,7.0%,-0.5,2.4%,-0.8,3.4%,1.3%
O=C(COc1ccccc1)N/N=C/c1ccc([N+](=O)[O-])o1,15.8µM*,/,10µM*,-5.6,-3.4%,?
CC1CCN(C(=S)NC(=O)c2ccc(C(C)(C)C)cc2)CC1,/,-7.9,/,-9.4,/,3.7%
O=C(Nc1ccccc1)c1ccc(NC(=O)C2CC2)cc1,2.6%,1.9,8.3%,-0.4,/,-0.4%
COc1ccc(/C=C2\SC(=S)N(CCCC(=O)N3CCOCC3)C2=O)cc1,/,-4.5,/,-5.4,/,/
NS(=O)(=O)c1ccc(N2C(=O)C3CC=CCC3C2=O)cc1 (centres undefined),4.3%,/,2.0%,5.1,-13.1%,-5.2%
COc1ccc(-c2nc3ccccc3o2)cc1NC(=O)CSc1ccc(Cl)cc1,-26.3%,12.5,1.41µM*,-5.0,1.9%,-19.2%
CCOC(=O)Cc1csc(NC(=O)c2ccc3ccccc3n2)n1,?,-1.2,6.31µM*,-2.9,/,?
CN(C)CCOc1ccc(-c2c(-c3ccccc3)sc3ccccc23)cc1,/,-17.5,/,-29.6,/,/
COc1ccc(-n2c(C)cc(C(=O)COC(=O)Cc3n[nH]c(=O)c4ccccc34)c2C)cc1,?,5.3,-8.5%,-23.2,-24.1%,0.3%
Cc1cc(N2CCOCC2)n2ncc(-c3ccccc3)c2n1,12.6µM*,19.7,?,19.9,?,-2.1%
CC(C)=CCC/C(C)=C/CO/N=C1/C[C@@H](O)[C@@H](O)[C@@H]2[C@@H]3C(=O)N(C(C)(C)C)C(=O)[C@H]3CC[C@@H]12,6.4%[10 µM],/,0.6%[10 µM],/,11.4%[13.1 µM],/
CC(=O)Nc1ccc(S(=O)(=O)N2C3CCCC2CC(NC(=O)C2CCCCC2)C3)cc1 (centres undefined),-0.6%,-3.1,-17.3%[10 µM],-67.4*,1.0%,-9.1%
